Drawing on PubChem BioAssay (NCI), this text covers growth for nine compounds.

Among the test systems are NCI-H23 lung; NCI-H226 lung; NCI-H322M lung; HOP-62 NSCLC; NCI-H460 lung; HOP-92 NSCLC; NCI-H522 lung; A549/ATCC NSCLC; 786-0 renal; COLO 205 colon; DU-145 prostate; K-562 leukemia; MALME-3M melanoma; MDA-MB-231 breast; SF-268 CNS; SF-295 CNS; SF-539 CNS; UACC-257 melanoma; M14 melanoma; RXF 393 renal.
Holding throughout (experiment): NCI-60 one-dose screen, 48 h (100 = growth as untreated, 0 = no growth, -100 = all killed)
Conditions in all cases: 10 µM unless noted

This is part of a sample that, as a whole, favours compounds with a hit. Of some 83,000 tested, about 20% had one in any assay.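 Plates (96-well) were seeded with cells, treated with compound at one concentration, and incubated for 48 hours before percent growth was determined.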 Values without a mark were called inactive. Calls of active or inactive are those of the source. How the source made its calls: active means growth percent below 10; inactive means the rest.

In the case of `CN1CCCN(C(c2ccccc2)c2ccc(Br)cc2)CC1` (centres undefined), the growth was 87.1% with NCI-H23 lung; 78.2% with NCI-H226 lung; 39.7% with NCI-H322M lung; 76.8% with HOP-62 NSCLC; 82.5% in the assay with NCI-H460 lung; 25.8% in the assay on HOP-92 NSCLC. Also, the growth with NCI-H522 lung was 90.8%; in the assay with A549/ATCC NSCLC, 87.7%; in the assay with 786-0 renal it was 79.1%; with COLO 205 colon it was 81.5%; in the assay with DU-145 prostate, 94.8%; in the assay with K-562 leukemia, 20.3%. The growth was 63.1% with MALME-3M melanoma; 49% in the assay with MDA-MB-231 breast; 61.6% in the assay with SF-268 CNS; 57.8% in the assay with SF-295 CNS; 75.2% in the assay on SF-539 CNS; 91% in the assay on UACC-257 melanoma. In the assay with M14 melanoma, the growth is -8.62% (active).

In the case of `CC(C)(C)NCCC(O)c1cc(C(F)(F)F)nc2c(C(F)(F)F)cccc12` (centres undefined), the growth with NCI-H23 lung is 95.5%; with NCI-H226 lung, 75.2%; in the assay with NCI-H322M lung it was 76.2%; in the assay on HOP-62 NSCLC it was 68.3%; in the assay with NCI-H460 lung it was 44.4%; in the assay on HOP-92 NSCLC it was 40.2%. Further, the growth with NCI-H522 lung is 76.2%; with A549/ATCC NSCLC, 57.5%; in the assay with 786-0 renal, 80.3%; in the assay with COLO 205 colon it was 97.7%; in the assay on DU-145 prostate, 73.6%; in the assay on K-562 leukemia it was 64.5%. Further, the growth with MALME-3M melanoma was 102%; with MDA-MB-231 breast, 55.1%; in the assay with RXF 393 renal, 73.3%; with SF-268 CNS it was 71%; in the assay on SF-539 CNS, 75.1%; in the assay on UACC-257 melanoma, 90.1%. Also, the growth with M14 melanoma was 84.6%.

For `CC(=O)NC(O)C(Cl)Cl` (centres undefined), the growth was 91.8% in the assay with NCI-H23 lung; 102% in the assay with NCI-H226 lung; 98.4% in the assay with NCI-H322M lung; 95.6% in the assay with HOP-62 NSCLC; 106% with NCI-H460 lung; 94.9% in the assay on HOP-92 NSCLC. Besides, the growth in the assay on NCI-H522 lung is 94%; in the assay on A549/ATCC NSCLC, 102%; in the assay on 786-0 renal, 112%; in the assay on COLO 205 colon, 98.9%; in the assay on DU-145 prostate, 99.2%; in the assay on K-562 leukemia it was 84.3%. For the same compound, the growth is 96.7% in the assay with MALME-3M melanoma; 113% in the assay on RXF 393 renal; 95% in the assay with SF-268 CNS; 93.6% with SF-295 CNS; 90.6% in the assay with SF-539 CNS; 107% in the assay on UACC-257 melanoma. Besides, in the assay on M14 melanoma, the growth was 110%.

For the compound `Clc1cccc(Cl)c1C1CSc2ccccc2N=C1c1ccccc1` (centres undefined), the growth in the assay on NCI-H23 lung was 75.6%; with NCI-H226 lung, 82.7%; with NCI-H322M lung, 86.3%; with HOP-62 NSCLC, 84.6%; in the assay with NCI-H460 lung it was 83.1%; in the assay with HOP-92 NSCLC, 75.4%. Further, the growth in the assay on NCI-H522 lung is 63.6%; with A549/ATCC NSCLC, 73.8%; with 786-0 renal, 90.6%; with COLO 205 colon, 102%; with DU-145 prostate, 59.6%; with K-562 leukemia, 4.38% (active). For the same compound, the growth is 110% with MALME-3M melanoma; 70.5% in the assay with MDA-MB-231 breast; 73.4% in the assay with SF-268 CNS; 101% with SF-539 CNS; 51.4% in the assay with UACC-257 melanoma; 86.6% in the assay with M14 melanoma.

With `C=C(c1ccc(N(C)C)cc1)c1ccc(N(C)C)cc1`, the growth with NCI-H23 lung was 16.2%; with NCI-H226 lung, 44.3%; in the assay on NCI-H322M lung, 29.7%; with HOP-62 NSCLC, 23.1%; with NCI-H460 lung, 6.37% (active); in the assay with HOP-92 NSCLC, -2.12% (active). Also, the growth was -28.6% (active) in the assay on NCI-H522 lung; 30.8% in the assay on A549/ATCC NSCLC; 34.6% in the assay on 786-0 renal; -4.63% (active) in the assay with COLO 205 colon; 20.3% with DU-145 prostate; 5.61% (active) with K-562 leukemia. Further, the growth in the assay with MALME-3M melanoma is 20.6%; with RXF 393 renal it was -11% (active); in the assay on SF-268 CNS, 31.2%; in the assay with SF-295 CNS it was 21%; in the assay on SF-539 CNS, -44.9% (active); with UACC-257 melanoma, 52.3%. The growth in the assay with M14 melanoma is -47.2% (active).

With `CCOC(C=O)OCC`, the growth with NCI-H23 lung is 99%; in the assay on NCI-H226 lung, 104%; with NCI-H322M lung it was 104%; with HOP-62 NSCLC, 99.5%; in the assay with NCI-H460 lung it was 113%; in the assay with HOP-92 NSCLC, 95.8%. Further, the growth was 93.1% in the assay with NCI-H522 lung; 97.4% in the assay on A549/ATCC NSCLC; 99.7% in the assay with 786-0 renal; 105% in the assay with COLO 205 colon; 104% in the assay with DU-145 prostate; 106% in the assay on K-562 leukemia. In addition, the growth was 92.6% in the assay on MALME-3M melanoma; 121% with RXF 393 renal; 98.3% with SF-268 CNS; 99% in the assay on SF-295 CNS; 97.8% in the assay with SF-539 CNS; 96.6% in the assay with UACC-257 melanoma. Moreover, the growth in the assay on M14 melanoma is 106%.

With `CNc1ccccc1C(N)=O`, the growth in the assay on NCI-H23 lung is 99%; in the assay with NCI-H226 lung, 103%; in the assay on NCI-H322M lung it was 97.3%; in the assay on HOP-62 NSCLC it was 95.9%; with NCI-H460 lung, 108%; with HOP-92 NSCLC, 110%. Moreover, the growth in the assay with NCI-H522 lung is 98.1%; in the assay on A549/ATCC NSCLC it was 97.4%; in the assay with 786-0 renal it was 101%; in the assay with COLO 205 colon, 115%; with DU-145 prostate, 107%; with K-562 leukemia, 108%. Moreover, the growth in the assay with MALME-3M melanoma is 97.9%; in the assay with RXF 393 renal it was 98.1%; in the assay with SF-268 CNS it was 100%; with SF-295 CNS it was 95.5%; in the assay on SF-539 CNS, 97.6%; in the assay with UACC-257 melanoma, 98.4%. Moreover, the growth with M14 melanoma is 96.2%.

Take `O=C1C=CC(=O)C2=C1CCCC2`: the growth is 86.4% with NCI-H23 lung; 79.6% in the assay with NCI-H226 lung; 92% in the assay on NCI-H322M lung; 92.4% in the assay on HOP-62 NSCLC; 95.9% in the assay on NCI-H460 lung; 135% in the assay on HOP-92 NSCLC. For the same compound, the growth is 94% in the assay with NCI-H522 lung; 95.8% with A549/ATCC NSCLC; 107% in the assay with 786-0 renal; 110% in the assay with COLO 205 colon; 101% with DU-145 prostate; 46.3% in the assay on K-562 leukemia. Also, the growth in the assay on MALME-3M melanoma is 91.9%; in the assay on RXF 393 renal, 103%; in the assay with SF-268 CNS it was 93.7%; with SF-295 CNS, 104%; in the assay on SF-539 CNS, 104%; in the assay with UACC-257 melanoma, 95.6%. In the assay on M14 melanoma, the growth is 96.4%.

Take `O=S(=O)(c1ccc(NC(=S)NCc2cccnc2)cc1)N1CCCCC1`: the growth in the assay on NCI-H23 lung was 87%; in the assay with NCI-H226 lung, 86.7%; with NCI-H322M lung it was 91.4%; in the assay on HOP-62 NSCLC it was 83.1%; with NCI-H460 lung it was 63%; in the assay with HOP-92 NSCLC it was 86.2%. Also, the growth in the assay with NCI-H522 lung is 19.1%; in the assay with A549/ATCC NSCLC, 65.2%; with 786-0 renal, 93.8%; in the assay with COLO 205 colon, 63%; in the assay with DU-145 prostate, 46.9%; in the assay on K-562 leukemia, 33%. Besides, the growth was 90.3% in the assay with MALME-3M melanoma; 95.1% in the assay with MDA-MB-231 breast; 72.6% with SF-268 CNS; 31.9% with SF-539 CNS; 101% in the assay with UACC-257 melanoma; 39.7% with M14 melanoma.
